FLuc modulator: counter-screen for miR-21 project: firefly luciferase inhibitors or activators. P08659. purified FLuc, Km substrates, luminescence inhibition. Potency, µM (highest dose often 57.5 µM), inactives show at the highest dose activity change, negative = inhibition, actives largely listed as inhibitors. 360,000 tested, 6.9% active. AID 588342;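 note: plate controls were vehicle for no effect and reference inhibitor for full effect; nearly all actives have a fitted effect of over 55% in size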
Target sequence (P08659 whole entry, looked up): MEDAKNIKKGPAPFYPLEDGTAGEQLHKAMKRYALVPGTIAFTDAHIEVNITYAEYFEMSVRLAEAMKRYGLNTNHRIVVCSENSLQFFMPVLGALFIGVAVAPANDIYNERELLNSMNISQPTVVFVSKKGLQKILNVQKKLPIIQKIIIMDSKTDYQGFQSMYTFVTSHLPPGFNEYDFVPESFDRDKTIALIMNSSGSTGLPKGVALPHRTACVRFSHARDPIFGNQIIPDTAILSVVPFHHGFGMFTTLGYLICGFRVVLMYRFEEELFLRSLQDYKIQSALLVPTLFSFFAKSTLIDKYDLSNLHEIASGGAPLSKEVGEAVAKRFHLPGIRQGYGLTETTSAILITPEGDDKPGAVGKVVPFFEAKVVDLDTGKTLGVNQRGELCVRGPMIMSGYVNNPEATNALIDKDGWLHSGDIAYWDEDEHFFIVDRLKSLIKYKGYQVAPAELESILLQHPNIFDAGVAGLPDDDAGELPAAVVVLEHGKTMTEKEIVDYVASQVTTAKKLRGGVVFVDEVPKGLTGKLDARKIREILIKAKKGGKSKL
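Biochemical qHTS of compounds, final roughly 60 µM downward over six points, against 10 nM purified firefly luciferase using Km concentrations of substrates (10 uM D-luciferin, 10 uM ATP) in Tris acetate pH 7.5 buffer; luminescence output.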
SMN2 splice enh: increases expression of the SMN2 splice variant. 210,000 tested, 2.8% active. Potency, µM (doses to about 46.1 µM), for inactives: at the top dose activity change, positive = activation, usual class: activators. HEK293 SMN2-luciferase splicing reporter, luminescence, 30-36 h; note: % of control where 0% means no effect; nearly all actives have a fitted effect of over 55% in size
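qHTS luciferase splicing reporter: luminescence rises when SMN2 exon 7 is included in transfected HEK293 cells. Compound exposure lasted 30-36 h at 37C, with 4.5 mM final sodium butyrate as control, followed by a ONE-Glo read.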
ELG1 genotox: inducers of genotoxicity in HEK293T ELG1-luciferase cells; Potency, µM (doses to about 46 µM), for the others: top-dose activity change, positive = activation, usual class: activators; 330,000 tested, 1.3% active; HEK293T ELG1-luciferase reporter, luminescence, 16 h; note: % of control where 0% means no effect; nearly all actives have a fitted effect of over 60% in size
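Step 1: seed 2,000 HEK293T ELG1-luciferase cells per well. Step 2: add compound or DMSO, incubate 16 hr at 37 °C. Step 3: ONE-Glo, 30 min at room temperature, read luminescence.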
ELG1 repair inh: ELG1-dependent DNA repair inhibition | AID 504467 | HEK293T ELG1-luciferase reporter, luminescence, 16 h; DNA damage induced by 5-fluorouridine | Potency, µM (titrated, usually from 46.1 µM), without a hit: top-dose activity change, negative = inhibition, usual class: inhibitors | 330,000 tested, 2.3% active; note: % is set by controls: 0 for no effect and ±100 for the full control effect; nearly all actives have a fitted effect of over 55% in size
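Cells (2,000 per well) received 5-fluorouridine plus test compound or DMSO and were incubated 16 hr at 37 °C, 5% CO2. Luciferase activity was read by luminescence 30 min after ONE-Glo addition; signal suppression marked inhibition of damage-induced ELG1 function.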
NPC1 prom act: activators of NPC1 promoter. Huh7 NPC1 promoter luciferase reporter, 24 h. Potency, µM (highest dose often 9.22 µM), without a hit: at the top dose activation, usual class: activators. 320,000 tested, 2.4% active. AID 485313; note: % of control where 0% means no effect; nearly all actives have a fitted effect of over 60% in size
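Huh7 reporter cells (NPC1 promoter driving luciferase) are dosed with compound for 24 h at 37 °C, 5% CO2; luciferase detection reagent is then added and luminescence measured after 10 min at ambient temperature.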
Rab9 prom act: activates the Rab9 promoter; Potency, µM (doses to about 9.22 µM), inactives show at the highest dose activation, negative = inhibition, actives largely listed as activators; 320,000 tested, 2.8% active; Huh7 Rab9 promoter-luciferase reporter, luminescence, 24 h; note: % of control where 0% means no effect; nearly all actives have a fitted effect of over 60% in size
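Measured in stably transfected Huh7 cells bearing a Rab9 promoter–luciferase construct: 24 h compound treatment at 37 °C, followed by luminescence detection.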
The depositor's hits bear a star; ? = inconclusive; / = no result given; [ ] = dose if it differs, or a comment. Sampled rows, rich in hits. Any-hit rate of the full collection: about 9.2%. Calls come from the whole dose curve; as a rule, active = well fitted curve in the direction sought with a large enough effect; inconclusive = small, poorly fitted or top-dose-only effect, or another doubt; inactive = no such curve, though single readings can be large; an effect the other way counts as inactive or inconclusive. Potency is the fitted concentration of half-maximal effect.

SMILES	FLuc modulator	SMN2 splice enh	ELG1 genotox	ELG1 repair inh	NPC1 prom act	Rab9 prom act
Cc1ccc(NC(=O)c2cc(-c3ccco3)on2)cc1	2.1µM*	-7%	?	?	-1%	-1%
Cc1cccc(C2c3[nH]c4ccccc4c3CCN2C(=O)Cc2nc(-c3ccccc3)n[nH]2)n1 (stereo unspecified)	4%	/	-9%	18µM*	-3%	-4%
Cc1cccn2cc(-c3cccc(NC(=O)C(C)C)c3)nc12	11µM*	?	/	/	/	/
CCc1cccc(NC(=O)c2coc(=O)c3ccccc23)c1	11µM*	12%	/	/	/	/
CCOC(=O)c1[nH]c(C)c(C(=O)c2ccc(C)cc2)c1C	?	4%	21µM*	?	-9%	-10%
O=C(O)c1ccc(NC(=O)c2cn(-c3ccccc3)nc2-c2ccc(Br)cc2)cc1	3.8µM*	6%	0%	3%	0%	-5%
CC(C)CC(=O)Nc1ncc([N+](=O)[O-])s1	?	/	3%	?	0%	-1%
COc1ccc(N2CC(NC(=O)COc3ccc4ccccc4c3)CC2=O)cc1OC (stereo unspecified)	6%	/	/	/	/	/
CSCCCNC(=S)N1CCc2ccccc2C1	?	-17%	-3%	?	-2%	-3%
CC(=O)N1CCCc2cc(S(=O)(=O)N3CCC(C(=O)NCc4ccccc4)CC3)ccc21	-2%	/	/	/	/	/
CCOc1ccc2ccccc2c1/C=N\NC(=O)OC	-2%	2%	5%	-1%	-1%	0%
COc1ccc(CCNc2cc(N3CCN(C(=O)c4ccccc4F)CC3)ccc2[N+](=O)[O-])cc1OC	2%	-44%	-12%	4.1µM*	-32%	-40%
O=C1/C(=C/c2ccccc2)[C@@H](NC2CCCCC2)c2ccccc21	/	-9%[9.22 µM]	/	/	/	/
OCc1cn(-c2ccccc2)nc1-c1cc2ccccc2o1	1.7µM*	7.9µM*	?	?	2.5µM*	1.3µM*
CCNc1nc(Nc2ccc(C)c(Cl)c2)c2cnn(C)c2n1	-1%	/	-1%	9.2µM*	0%	-4%
CCN(CC(=O)Nc1ccc(NC(C)=O)cc1)C(=O)c1ccc2c(c1)OCCO2	-6%	/	-2%	9%	0%	-3%
O=C(CSc1nnc(-c2ccco2)o1)N1c2ccccc2CCc2ccccc21	-2%	-72%	-11%	12µM*	-3%	0%
O=C(Nc1ncc(Cc2cccc(Cl)c2)s1)C1=NCCN1	-2%	10%	-10%	19%	-6%	-6%
CCOC(=O)NC(=O)CSc1nc(C)cc(C)c1C#N	?	112%	5.8µM*	?	2.5µM*	1.6µM*
Cc1cccc(Cl)c1NC(=O)N1CCN(c2ccnc3cc(Cl)ccc23)CC1	2%	/	-15%	18µM*	-8%	-5%
Cc1cc(C)n(-c2nc(Nc3ccccc3C)nc(-n3nc(C)cc3C)n2)n1	-2%	11%	-12%	?	-3%	-5%
O=C(NCc1ccc(Cl)cc1)c1cnn2ccccc12	13µM*	?	?	?	4µM*	2.5µM*
O=C(NCc1ccco1)c1cnn2c(C(F)(F)F)cc(-c3ccccc3)nc12	-1%	-6%	-1%	?	0%	-2%
O=C(CCN1C(=O)C2CCCCC2C1=O)Nc1nc2c(F)cc(F)cc2s1 (stereo unspecified)	-19%	/	?	?	2.5µM*	1.4µM*

Screening results: PubChem BioAssay, National Center for Advancing Translational Sciences (NCATS)
